Measured values: the supplement of paper PMC10981050
“And” between values parts separate entries of the source, which are not always exact repeats. Equal entries are not always repeated.

Legend:
Test in all cases: cell viability relative to vehicle control; higher = less cytotoxic
Settings in all cases: 10 µM
K562 = tested on: K562
Procedure, shortened: (§1)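 Four leukaemia lines, as CRISPR-edited mutant clones and isogenic wild-type clones, were tested against Selleck bioactive, kinase and epigenetic probe libraries after removal of identity-inconsistent compounds. Cells were exposed to a single 10 µM dose for 48 h, and CellTiter-Glo luminescence was then read. Viability was calculated relative to the on-plate vehicle control.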

MARIMO = tested on: MARIMO
Procedure, shortened: as §1

MOLM14 = tested on: MOLM14
Procedure, shortened: as §1

OCI-AML2 = tested on: OCI-AML2
Procedure, shortened: as §1

SMILES	cell viability (K562; SRSF2 genotype: SRSF2 P95H/wt)	cell viability (K562; SRSF2 genotype: SRSF2 wt/wt)	cell viability (MARIMO; SRSF2 genotype: SRSF2 P95H/wt)	cell viability (MARIMO; SRSF2 genotype: SRSF2 wt/wt)	cell viability (MOLM14; SRSF2 genotype: SRSF2 P95H/wt)	cell viability (MOLM14; SRSF2 genotype: SRSF2 wt/wt)	cell viability (OCI-AML2; SRSF2 genotype: P95H/wt)	cell viability (OCI-AML2; SRSF2 genotype: wt/wt)
C[C@H](CCC(=O)O)[C@H]1CC[C@H]2[C@@H]3[C@@H](O)C[C@@H]4C[C@H](O)CC[C@]4(C)[C@H]3CC[C@]12C [Ursodiol (Actigal Urso)]	95.3% and 97.4%	96.6%	103%	98.9%	99.4%	100%	98.1%	99.7%
Cc1cc(/C=C2/SC(=S)NC2=O)c(C)n1-c1cccnc1 [Optovin]	85.7% and 83.4%	85%	92.2%	102%	89.3%	90.5%	107%	97.2%
Cc1cc(C)nc(SCC(=O)Nc2ncc(Cc3cccc4ccccc34)s2)n1	79.2% and 84.5%	75.5%	78.5%	86.9%	41.1%	42.4%	61.4%	66.4%
COc1cc(Nc2ncc(F)c(Nc3ccc4c(n3)N(COP(=O)(O)O)C(=O)C(C)(C)O4)n2)cc(OC)c1OC	97.6% and 98.5%	97.5%	107%	114%	8.88%	11.4%	26.3%	37%
Cn1cnc(-c2cc3nccc(Oc4ccc(NC(=S)NC(=O)Cc5ccccc5)cc4F)c3s2)c1	80.4% and 84.1%	71.9%	87.8%	105%	23.3%	15.3%	49.2%	58.8%
COc1cc(Nc2ncc(F)c(Nc3ccc4c(n3)N(COP(=O)(O)O)C(=O)C(C)(C)O4)n2)cc(OC)c1OC [R788 (Fostamatinib)]	65.8% and 65.1%	59.4%	63.8%	57%	3.63%	6.37%	11.3%	21.2%
C=C1CC[C@H]2C(=C)CC[C@H]3C(=C)C(=O)O[C@@H]3[C@@H]12 [Dehydrocostus Lactone]	25.2% and 23.9%	30.8%	13.7%	16.1%	8.31%	11.1%	3.84%	6.64%
C[C@H]1Oc2cc(cnc2N)-c2c(nn(C)c2C#N)CN(C)C(=O)c2ccc(F)cc21	102% and 95.5%	99.1%	91.1%	91%	119%	106%	94.9%	104%
Cc1cc(Nc2ncnc3ccc(NC4=NC(C)(C)CO4)cc23)ccc1Oc1ccn2ncnc2c1	87.4% and 89.8%	91.5%	82.5%	102%	88.2%	97.2%	64.9%	73.7%
CC(C)n1nc(-c2ccc3oc(N)nc3c2)c2c(N)ncnc21	31.8% and 31.3%	29.9%	37.9%	32.7%	13.6%	15.8%	6.33%	12%
C=CC(=O)N1CCN(CCCn2c(=O)c(-c3c(Cl)c(OC)cc(OC)c3Cl)cc3cnc(NC)nc32)CC1	85.1% and 88.1%	86.8%	63.3%	72.7%	85.3%	88.1%	65.2%	69.4%
C[C@@H]1C(=O)O[C@H]2C[C@@]34[C@H]5C[C@@H](C(C)(C)C)[C@]36[C@@H](OC(=O)[C@@H]6O)O[C@@]4(C(=O)O5)[C@]21O [Ginkgolide A]	105% and 100%	97.8%	101%	106%	105%	103%	106%	95.5%
CCN(CC)CC#CCOC(=O)C(O)(c1ccccc1)C1CCCCC1 (stereo not given) [Oxybutynin chloride]	94.9% and 97.5%	88.6%	79.8%	96%	83%	101%	80.8%	91.8%
Cc1cc(C)n(C)n1 [1,3,5-Trimethylpyrazole]	110% and 105%	115%	113%	109%	97.9%	110%	104%	104%
O=C(O)c1ccc(-n2nc(-c3ccccc3O)nc2-c2ccccc2O)cc1 [Deferasirox (Exjade)]	93.5% and 95.5%	76.4%	60.3%	74%	83.5%	60%	58.3%	67.8%
Cc1cc(Nc2ccc(NC(=O)c3ccc(Nc4ccnc5ccccc45)cc3)cc2)nc(N)n1	1.14% and 0.97%	2.69%	0.48%	0.36%	0.33%	0.25%	0.22%	0.27%
C=CCc1ccc(O)c(-c2ccc(O)c(CC=C)c2)c1 [Honokiol]	84.9% and 87.5%	83.8%	84.5%	92.7%	85.5%	98.9%	66.7%	72.3%
CC1=C(/C=C/C(C)=C/C=C/C(C)=C/C=C/C=C(C)/C=C/C=C(C)/C=C/C2=C(C)CCCC2(C)C)C(C)(C)CCC1 [Beta Carotene]	100% and 103%	92%	93.3%	101%	93.8%	98%	98.3%	105%
CCOc1ccc(Cc2cc([C@@H]3O[C@H](SC)[C@@H](O)[C@H](O)[C@H]3O)ccc2Cl)cc1 [Sotagliflozin (LX4211)]	84.2% and 86%	81.4%	86.3%	97.3%	89.7%	89.5%	88.6%	96.9%
C=C1C2CCC(C2)C1(C)CCC=C(C)CO (stereo not given) [Santalol]	106% and 103%	98.6%	105%	94.3%	106%	104%	102%	101%
